Structures can show the parent of a compound that is named as a salt.
Columns and labels:
Settings in all cases: compound concentration in added solution (µM; 5 µl added to 20 µl cells): 10; 18 h
A431 [1] = assay: LBPA endosome anti-LBPA integrated intensity (sum per cell), Z-score; higher = more LBPA staining
In short: (§1)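 Four 20× images per well were taken of HeLa MZ or A431 cells that had been seeded at 3,500 per well in 20 µl onto 5 µl of 10 µM compound solution in duplicate 384-well imaging plates. Before imaging, cells were incubated 18 h, fixed in 4% PFA and stained with 6C4 anti-LBPA antibody, filipin, propidium iodide and CellTracker green. Values are Z-scores normalised in AcuityXpress from MetaXpress-derived per-cell integrated LBPA or filipin intensity, either whole-cell or within LBPA endosomes.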

HeLa MZ [2] = assay: as above
In short: as §1

A431 [3] = assay: whole-cell filipin (free cholesterol) integrated intensity, Z-score; higher = more cholesterol staining
In short: as §1

HeLa MZ [4] = assay: as above
In short: as §1

A431 [5] = assay: filipin (cholesterol) integrated intensity within LBPA endosomes, Z-score; higher = more cholesterol in LBPA endosomes
In short: as §1

HeLa MZ [6] = assay: as above
In short: as §1

SMILES | LBPA endosome anti-LBPA integrated intensity (z-score) (A431 [1]) | LBPA endosome anti-LBPA integrated intensity (z-score) (HeLa MZ [2]) | whole-cell filipin (z-score) (A431 [3]) | whole-cell filipin (z-score) (HeLa MZ [4]) | filipin (z-score) (A431 [5]) | filipin (z-score) (HeLa MZ [6])
CC(=O)Oc1cc(C(C)C)c(OCCN(C)C)cc1C [Moxisylyte hydrochoride] | -0.364 | -0.0871 | -0.91 | -1.03 | -0.482 | -0.452
CC(O)(P(=O)(O)O)P(=O)(O)O [Etidronic acid, disodium salt] | -0.428 | -0.376 | -0.14 | -0.368 | -0.461 | -0.4
CC(C)NC[C@H](O)COc1cccc2ccccc12 [(S)-propranolol hydrochloride] | -0.105 | 1.72 | 0.666 | -0.426 | -0.189 | 0.093
COc1ccccc1OCC(O)CN1CCN(CC(=O)Nc2c(C)cccc2C)CC1 (centres undefined) [Ranolazine] | -0.238 | 1.53 | -0.112 | -0.533 | -0.352 | -0.221
CN(C)CCCN1c2ccccc2Sc2ccc(Cl)cc21 [Chlorpromazine hydrochloride] | 3.29 | 1.39 | 0.659 | 0.0307 | 2.35 | 1.67
NC(N)=Nc1nc(CSCC/C(N)=N/S(N)(=O)=O)cs1 [Famotidine] | -0.5 | -0.604 | -0.838 | -0.898 | -0.447 | -0.623
CCC(=O)[C@@]1(C)[C@H](C)C[C@H]2[C@@H]3CCC4=CC(=O)C=C[C@]4(C)[C@H]3[C@@H](O)C[C@@]21C [Rimexolone] | -0.0932 | 0.328 | 0.343 | -0.0902 | -0.235 | -0.418
CC[C@H](C)C(=O)O[C@H]1C[C@H](O)C=C2C=C[C@H](C)[C@H](CC[C@@H](O)C[C@@H](O)CC(=O)O)[C@H]21 [Pravastatin] | 1.48 | 0.0503 | -0.289 | -0.634 | 0.0167 | -0.441
Cc1c(C)c2c(c(C)c1O)CCC(C)(C(=O)O)O2 (centres undefined) [Trolox] | -0.472 | 0.342 | -0.624 | 0.128 | -0.552 | -0.401
CC[C@H](c1ccc(O)cc1)[C@@H](CC)c1ccc(O)cc1 [Hexestrol] | -0.48 | -0.198 | -0.492 | -0.508 | -0.435 | -0.383
NC(Cc1cc(I)c(Oc2cc(I)c(O)c(I)c2)c(I)c1)C(=O)O (centres undefined) [Thyroxine (L)] | -0.687 | -1.35 | -1.1 | -0.619 | -0.586 | -0.6
CCC1(C)CC(=O)NC1=O (centres undefined) [Ethosuximide] | -0.426 | -0.83 | -0.448 | -0.207 | -0.393 | -0.464
COc1ccc2cc([C@H](C)C(=O)O)ccc2c1 [Naproxen] | -0.53 | -0.655 | -0.923 | -0.439 | -0.525 | -0.644
CC(C)NC[C@@H](O)COc1ccc(CC(N)=O)cc1 [(R)-(+)-Atenolol] | -0.596 | -1.65 | -0.23 | -0.591 | -0.512 | -0.472
C[C@H](CCC(=O)O)[C@H]1CC[C@H]2[C@@H]3[C@@H](O)C[C@@H]4C[C@H](O)CC[C@]4(C)[C@H]3CC[C@]12C [Urosiol] | -0.47 | -1.19 | -0.529 | -0.329 | -0.433 | -0.53
CCN1CCCC1CNC(=O)c1cc(S(=O)(=O)CC)c(N)cc1OC (centres undefined) [Amisulpride] | -0.554 | -0.244 | -0.77 | -0.754 | -0.543 | -0.453
CC[N+](C)(C)Cc1ccccc1Br [Bretylium tosylate] | -0.568 | -0.254 | -0.37 | -0.522 | -0.5 | -0.561
O=C(OCCOCCO)c1ccccc1Nc1cccc(C(F)(F)F)c1 [Etofenamate] | -0.474 | -0.295 | -0.883 | -1.24 | -0.564 | -0.692
CCOC(=O)[C@H](CCc1ccccc1)N[C@@H](C)C(=O)N1CCC[C@H]1C(=O)O [Enalapril maleate] | -0.644 | -2 | -1.09 | -0.795 | -0.578 | -0.713
COc1ccc2c3c1O[C@H]1C[C@@H](O)C=C[C@@]31CCN(C)C2 [Galanthamine hydrobromide] | -0.594 | -0.476 | -0.752 | -0.607 | -0.584 | -0.496
Cc1onc(-c2ccccc2)c1C(=O)N[C@@H]1C(=O)N2[C@@H]1SC(C)(C)[C@@H]2C(=O)O [Oxacillin sodium] | -0.391 | 0.32 | -0.277 | -0.0335 | -0.382 | -0.445
CC(C)(C#N)c1cc(Cn2cncn2)cc(C(C)(C)C#N)c1 [Anastrozole] | -0.573 | -1.31 | -0.205 | -0.00341 | -0.428 | -0.659
CC1(C)S[C@@H]2[C@H](NC(=O)Cc3ccccc3)C(=O)N2[C@H]1C(=O)O [Benzathine benzylpenicillin] | -0.419 | 0.43 | 0.0117 | 0.113 | -0.376 | -0.279
Nc1nc(=O)c2c([nH]1)NC[C@@H](CNc1ccc(C(=O)N[C@@H](CCC(=O)O)C(=O)O)cc1)N2C=O [Folinic acid calcium salt] | -0.476 | -0.265 | -0.437 | -0.13 | -0.451 | -0.42
O=C(CCCN1CCN(c2ccccn2)CC1)c1ccc(F)cc1 [Azaperone] | -0.0879 | 0.592 | 0.0723 | 0.216 | -0.168 | 0.329

SMILES | LBPA endosome anti-LBPA integrated intensity (z-score) (A431 [1]) | LBPA endosome anti-LBPA integrated intensity (z-score) (HeLa MZ [2]) | whole-cell filipin (z-score) (A431 [3]) | whole-cell filipin (z-score) (HeLa MZ [4]) | filipin (z-score) (A431 [5]) | filipin (z-score) (HeLa MZ [6])
c1ccc2[nH]c(-c3cscn3)nc2c1 [Tiabendazole] | -0.626 | -1.01 | -0.678 | -0.558 | -0.54 | -0.645
CS(=O)(=O)c1ccc([C@@H](O)[C@@H](CO)NC(=O)C(Cl)Cl)cc1 [Thiamphenicol] | -0.461 | -0.533 | -0.551 | -0.526 | -0.439 | -0.625
N/C(=N\C(=O)c1nc(Cl)c(N)nc1N)NCc1ccccc1 [Benzamil hydrochloride] | 0.224 | 1.13 | 0.167 | 0.672 | -0.0522 | 0.566
CNCCCC12CCC(c3ccccc31)c1ccccc12 [Maprotiline hydrochloride] | 1.93 | 0.295 | 1.09 | 1.4 | 2.92 | 3.38
CCOC(=O)NNc1nncc2ccccc12 [Todralazine hydrochloride] | -0.642 | -1.72 | -0.897 | -0.795 | -0.572 | -0.622
CCCc1nc(C)c2c(=O)nc(-c3cc(S(=O)(=O)N4CCN(CC)CC4)ccc3OCC)[nH]n12 [Vardenafil] | -0.314 | 1.35 | 0.127 | 0.375 | -0.156 | 0.224
O=C1CN(/N=C/c2ccc([N+](=O)[O-])o2)C(=O)N1 [Nitrofurantoin] | -0.475 | -1.22 | -0.354 | -0.515 | -0.501 | -0.575
CCCCOc1cc(C(=O)NCCN(CC)CC)c2ccccc2n1 [Dibucaine] | 2.05 | 2.71 | 2.14 | 1.5 | 2.29 | 2.2
CNC[C@H](O)[C@@H](O)[C@H](O)[C@H](O)CO [Meglumine] | -0.671 | -1.5 | -0.386 | -0.451 | -0.555 | -0.582
O=C(c1ccc(F)cc1)C1CCN(CCn2c(=O)[nH]c3ccccc3c2=O)CC1 [Ketanserin tartrate hydrate] | 0.533 | 0.294 | 0.959 | 0.523 | 0.805 | 0.808
CC1(C)O[C@@H]2C[C@H]3[C@@H]4C[C@H](F)C5=CC(=O)CC[C@]5(C)[C@H]4[C@@H](O)C[C@]3(C)[C@]2(C(=O)CO)O1 [Flurandrenolide] | -0.226 | -0.763 | -0.173 | 0.429 | -0.236 | -0.297
CC(C)(C)NCC(O)c1ccc(O)c(CO)c1 (centres undefined) [Salbutamol] | -0.288 | -0.311 | 0.022 | -0.307 | -0.535 | -0.499
CC1CS(=O)(=O)CCN1/N=C/c1ccc([N+](=O)[O-])o1 (centres undefined) [Nifurtimox] | -0.541 | -0.54 | 0.0023 | -0.211 | -0.444 | -0.628
CCCC1O[C@@H]2C[C@H]3[C@@H]4CCC5=CC(=O)C=C[C@]5(C)[C@H]4[C@@H](O)C[C@]3(C)[C@]2(C(=O)CO)O1 (some centres undefined) [Budesonide] | -0.313 | -0.695 | 0.452 | 0.254 | -0.143 | 0.318
CC[C@@H](CO)NCCN[C@@H](CC)CO [Ethambutol dihydrochloride] | -0.297 | -0.0372 | -0.506 | -0.399 | -0.429 | -0.483
CC[N+](C)(C)c1cccc(O)c1 [Edrophonium chloride] | -0.613 | -1.29 | -0.969 | -0.842 | -0.456 | -0.596
Nc1ccc(C(=O)NCC(=O)O)cc1 [Aminohippuric acid] | -0.53 | -0.169 | -0.32 | -0.186 | -0.48 | -0.359
CCCCC1(COC(=O)CCC(=O)O)C(=O)N(c2ccccc2)N(c2ccccc2)C1=O [Suxibuzone] | -0.274 | 0.271 | -0.0127 | 0.34 | -0.358 | -0.384
O=C(O)c1cccnc1 [Niacin] | -0.578 | -1.61 | -0.557 | -0.648 | -0.464 | -0.617
NCCCC(O)(P(=O)(O)O)P(=O)(O)O [Alendronate sodium] | -0.662 | -1.69 | -0.705 | -0.128 | -0.56 | -0.588
CC1(C)NC(=O)N(c2ccc([N+](=O)[O-])c(C(F)(F)F)c2)C1=O [Nilutamide] | -0.466 | -0.349 | -0.373 | -0.711 | -0.474 | -0.472
C[C@H](N)[C@H](O)c1cccc(O)c1 [Metaraminol bitartrate] | -0.242 | -0.0318 | -0.347 | -0.355 | -0.416 | -0.505
CN1CCCN=C1/C=C/c1cccs1 [Pyrantel tartrate] | -0.533 | -0.181 | -0.934 | -1.12 | -0.565 | -0.677
CC(=O)N(CC(O)CO)c1c(I)c(C(=O)NCC(O)CO)c(I)c(C(=O)NCC(O)CO)c1I (centres undefined) [Iohexol] | -0.463 | 0.247 | -0.643 | -0.949 | -0.508 | -0.655
